Assay results taken from PubChem BioAssay (NCI).
About 83,000 compounds went through this panel and 20% of them were active in at least one assay; those are over-represented in the sample as a whole.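 Plates (96-well) were seeded with cells, treated with compound at one concentration, and incubated for 48 hours before percent growth was determined.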 The source made the active and inactive calls. Rule for the calls: active = growth percent below 10; inactive = the rest.

How the values were obtained:
Assay in all cases: NCI-60 one-dose screen, 48 h (100 = growth as untreated, 0 = no growth, -100 = all killed)
Settings in all cases: 10 µM unless noted
[1] = system: SR leukemia
[2] = system: RPMI-8226 leukemia
[3] = system: OVCAR-8 ovarian
[4] = system: OVCAR-5 ovarian
[5] = system: OVCAR-4 ovarian
[6] = system: SK-OV-3 ovarian
[7] = system: IGROV1 ovarian
[8] = system: OVCAR-3 ovarian
[9] = system: HS 578T breast
[10] = system: NCI/ADR-RES ovarian

Measured: growth

COP(=O)(OC)C(C)(C)CC(=O)CC(C#N)(C#N)C(C#N)C#N
inactive: [1] 95.5% | [2] 87.8% | [3] 105% | [4] 94.4% | [5] 116% | [6] 101% | [7] 110% | [8] 114% | [9] 104% | [10] 98.4%

COc1ccc(/C=C2\C(=O)N=C3N2NC(c2cc(Br)ccc2O)C=C(C)N3c2ccccc2)cc1 (stereo not given)
inactive: [1] 102% | [2] 91.5% | [3] 98.1% | [4] 104% | [5] 96.5% | [6] 99.6% | [7] 91% | [8] 103% | [9] 95.9% | [10] 93.9%

C=CCc1c(O)c(C(=O)/C=C/c2ccc(Cl)cc2)c(OC)c2ccoc12
inactive: [1] 17.7% | [3] 42.6% | [4] 100% | [5] 57.3% | [6] 66.4% | [7] 43.3% | [8] 32.8% | [9] 81% | [10] 39.1%
active: [2] 8.82%

N#Cc1c(-c2ccc(Cl)cc2)nc(NN=Cc2cccc(O)c2)nc1N1CCOCC1
inactive: [2] 37.4% | [3] 65.4% | [4] 97.4% | [5] 72.4% | [6] 98% | [7] 64.9% | [8] 77.7% | [9] 89.4% | [10] 64.9%
active: [1] 4.7%

C=C1C(=O)O[C@H]2[C@H]1CC/C(COC(=O)NCc1ccc(Cn3c(=O)sn(CCI)c3=O)cc1)=C\CC[C@@]1(C)O[C@@H]21
inactive: [2] 29.1% | [3] 89.4% | [4] 82% | [5] 32.1% | [6] 109% | [9] 94.3% | [10] 101%
active: [1] -2.32% | [7] -75.5% | [8] -55.4%

O=C1c2cccc3cccc(c23)C(=O)N1N1C(=O)c2cccc3c(N4CCOCC4)ccc(c23)C1=O
inactive: [1] 92.4% | [2] 106% | [3] 96.2% | [4] 97.1% | [5] 108% | [6] 90% | [7] 95.6% | [8] 106% | [9] 90.3% | [10] 92%

O=S(=O)(NCCCNc1nccc(-c2c(-c3ccc(F)c(O)c3)nc3occn23)n1)c1ccccc1
inactive: [1] 70.2% | [2] 78.2% | [3] 94.8% | [4] 121% | [5] 104% | [6] 79.4% | [7] 92.1% | [8] 97.9% | [9] 87.3% | [10] 118%

CN1CCN(c2ccc(NC(=O)c3nc4ccc5[nH]ncc5c4c4c3CCCC4)cc2C(F)(F)F)CC1
active: [3] 3.3% | [7] 4.75%
inactive: [1] 13.6% | [2] 24.1% | [4] 85.5% | [5] 65.2% | [6] 100% | [8] 11.5% | [9] 77.6% | [10] 70%

COc1ccc(/C=N/C2=C(C#N)C(c3cccc(Cl)c3)c3c(ccc4ccccc34)O2)cc1 (stereo not given)
inactive: [1] 17.7% | [2] 17.4% | [3] 47.1% | [4] 62.3% | [5] 52.8% | [6] 52.4% | [7] 32.9% | [8] 12.5% | [9] 15.9% | [10] 22.1%

COC(=O)/C=C1/SC(=Nc2ccc(C)cc2)N(CCc2c[nH]c3ccc(O)cc23)C1=O
active: [1] -27.4% | [2] 1.84%
inactive: [3] 29.4% | [4] 108% | [5] 51.1% | [6] 98.4% | [7] 27.5% | [8] 32.7% | [9] 55.1% | [10] 50%

CC(=O)[C@@H]1CCC=C2CC[C@]3(C)[C@@H](CC[C@@H]4[C@@]5(C)CCCNC(C)(C)[C@@H]5CC[C@]43C)[C@H]21
active: [1] -45.2% | [2] -49.2% | [3] -84.4% | [5] -67.5% | [7] -94.2% | [8] -93.3% | [9] -30.9% | [10] -52.2%
inactive: [4] 16.8% | [6] 93%

O=C1/C(=C/c2ccc(F)cc2)COc2ccc(O)cc21
active: [1] 1.11% | [2] -19%
inactive: [3] 87.4% | [4] 96.9% | [5] 93.4% | [6] 123% | [7] 84.9% | [8] 92.4% | [9] 94.1% | [10] 93.2%

CCOC(=O)C(=Cc1cccc(Br)c1)C(=O)OCC
inactive: [2] 12.9% | [3] 29.5% | [4] 42.9% | [5] 48.2% | [6] 86.2% | [7] 47.8% | [8] 15.6% | [9] 25.6% | [10] 11.7%
active: [1] 3.67%

Oc1c(Cl)cc(Cl)c2ccc(Cn3cc(-c4cc(C(F)(F)F)cc(C(F)(F)F)c4)nn3)nc12
active: [1] -14% | [2] 3.44% | [8] -4.28%
inactive: [3] 53.6% | [4] 95.6% | [5] 48.6% | [6] 115% | [7] 82.3% | [9] 94.9% | [10] 97.8%

Cc1cc(Cl)ccc1Nc1nc(C(F)(F)F)ccc1C(=O)N/N=C/c1ccc([N+](=O)[O-])cc1
active: [1] -1.84% | [2] -72.6% | [3] 9.08% | [4] -18.6% | [5] -11.6% | [6] -14.9% | [7] -35.1% | [8] -18.1% | [10] -32.8%
inactive: [9] 97.3%

COC(=O)CCC(=O)C(=O)OC
inactive: [3] 31.8% [10 mM] | [4] 23.6% [10 mM] | [5] 47.8% [10 mM] | [9] 25.2% [10 mM] | [10] 33.1% [10 mM]
active: [1] -26.4% [10 mM] | [2] -8.65% [10 mM] | [6] 3.77% [10 mM] | [7] 9.89% [10 mM] | [8] 5.88% [10 mM]

Cn1c(-c2ccc(Br)cc2)c(O)c(=O)c2c(F)cccc21
inactive: [1] 102% | [2] 104% | [3] 50.9% | [4] 63.8% | [5] 52.1% | [6] 46.3% | [7] 48.6% | [8] 51.7% | [9] 84.9% | [10] 21.8%

CC1(C)CC[C@]2(C(=O)O)CC[C@]3(C)C(=CC[C@@H]4[C@@]5(C)C/C(=C/O)C(=O)C(C)(C)[C@@H]5CC[C@]43C)[C@@H]2C1
inactive: [1] 36.3% | [2] 13.2% | [3] 29.3% | [4] 81.4% | [5] 63% | [6] 89.8% | [7] 31.4% | [8] 21% | [9] 74.1% | [10] 38.8%

COc1ccc(OC)c(C(=O)/C=C/c2cc3c(c(OC)c2OC)OCO3)c1
active: [2] 6.09%
inactive: [1] 17.8% | [3] 58.1% | [4] 121% | [5] 63.4% | [6] 79.1% | [7] 71.5% | [8] 59.4% | [9] 75.9% | [10] 63.1%

COC(=O)c1cc(-c2ccc(OC)cc2)[nH]c1N/N=C/c1c(Cl)cccc1Cl
inactive: [2] 10.9% | [3] 14.5% | [4] 44.3% | [5] 40.6% | [6] 18.8% | [7] 29% | [10] 20%
active: [1] -16.4% | [8] -72.4% | [9] 0.353%

COC(=O)c1ccc2c(c1)C(=O)c1c-2n(CCCN)c(=O)c2cc([N+](=O)[O-])ccc12
active: [1] -45.3% | [2] -40.4% | [3] -65.3% | [4] -74.2% | [5] -77.1% | [6] -81.8% | [7] -81.7% | [8] -93.2% | [9] -71% | [10] -39.4%

O=S(=O)(Nc1ccccc1)c1ccc(C2CC3(Cl)C(Cl)=C(Cl)C2(Cl)C3(Cl)Cl)cc1 (stereo not given)
inactive: [1] 18.8% | [2] 13.8% | [3] 55.6% | [4] 60.1% | [5] 44% | [6] 76% | [7] 54.8% | [8] 26% | [9] 54.8% | [10] 24.1%

CCOC(=O)c1c2c(n3ccc(C)cc13)C(=O)c1ccccc1C2=O
inactive: [1] 84.8% | [2] 98% | [3] 86.1% | [4] 109% | [5] 101% | [6] 103% | [7] 78% | [8] 88.2% | [9] 93.3% | [10] 95%

O=C1Nc2ccc(Br)cc2/C1=N/c1n[nH]c(=S)s1
inactive: [1] 83.5% | [2] 103% | [3] 95% | [4] 110% | [5] 108% | [6] 93.2% | [7] 105% | [8] 104% | [9] 93.9% | [10] 95.7%

O=C(Cn1c(-c2ccc([N+](=O)[O-])cc2)nc2ccccc21)NNC(=O)c1cccnc1
inactive: [1] 75.9% | [2] 77.6% | [3] 85.1% | [4] 101% | [5] 96.5% | [6] 102% | [7] 63.3% | [8] 97.3% | [9] 101% | [10] 87.9%

CCOC(=O)C(=Cc1cccc(Cl)c1)C(=O)OCC
inactive: [4] 13.9% | [5] 59.9% | [6] 100% | [8] 33.8% | [9] 68%
active: [1] 6.69% | [2] -8.77% | [3] -8.33% | [7] 9.1% | [10] 4.71%
